Compound activity from PubChem.
CatL inh: inhibitors of human cathepsin L, biochemical; 58,000 compounds, 0.17% hits; inhibition, %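 (tested at 10 µM)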; AID 460, 2006; purified cathepsin L, fluorogenic substrate, fluorescence; in the data active = inhibition above about 45%;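 also: 0% = enzyme with no compound and 100% = no enzyme blank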
CatS block: inhibitors of human cathepsin S, biochemical, compound mixtures | P25774 | recombinant cathepsin S, AMC dipeptide fluorescence, pooled mixtures | inhibition, %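 (tested at 5 µM per compound within 10-compound mixtures)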 | 62,000 compounds, 0.06% hits; in the data active = inhibition above about 32%, passing the limit was not always enough; inconclusive = no clear call, values can overlap the other calls;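 also: 0% = enzyme without compound and 100% = blank without enzyme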
Target sequence (P25774 115-331 limits assumed): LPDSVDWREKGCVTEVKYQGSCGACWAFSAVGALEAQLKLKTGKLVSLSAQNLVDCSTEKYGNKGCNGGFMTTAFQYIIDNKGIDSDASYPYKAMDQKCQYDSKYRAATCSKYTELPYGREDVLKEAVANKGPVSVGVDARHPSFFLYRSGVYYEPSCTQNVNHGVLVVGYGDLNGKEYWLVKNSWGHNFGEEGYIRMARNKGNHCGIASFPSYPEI
WNV NS2B-NS3 inh: inhibitors of WNV NS2B-NS3 protease, primary screen, biochemical, fluorogenic substrate; Genome polyprotein (West Nile virus), P06935; fluorogenic substrate Ex360/Em465; stronger effect = lower value; z-score (no concentration beside the values); 65,000 compounds, 0.18% hits; AID 577, 2007; in the data active = z-score below about -3
CatB inh: human cathepsin B inhibitors, primary screen, biochemical, fluorogenic substrate; purified cathepsin B, fluorescence; 63,000 compounds, 0.1% hits; inhibition, %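 (tested at 10 µM)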; P07858; AID 453, 2006; in the data active = inhibition above about 21%;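 also: 0% = enzyme with no compound and 100% = no enzyme blank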
CatB mix inh: cathepsin B inhibitors from pooled compounds, primary screen, biochemical, compound mixtures, AMC fluorescence. inhibition, %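 (ten-compound pools at 5 µM per compound and 50 µM total)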. 62,000 compounds, 0.06% hits. Purified cathepsin B, AMC dipeptide fluorescence. AID 488, 2006; in the data active = inhibition above about 22%, passing the limit was not always enough; inconclusive = no clear call, values can overlap the other calls;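 also: 0% = enzyme without compound and 100% = no enzyme blank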
* hit, by the source's call. Only some compounds are listed: those with a hit (about 0.42% of all), similar ones and a draw of the others.

How did CCc1nnc(NC(=O)CSc2nc3c(c(=O)n2CC)SC(C)C3)s1 (configuration not stated) do in these assays?
CatS block: 26; WNV NS2B-NS3 inh: 0.92; CatB inh: 0; CatB mix inh: 1

What do the screens show for `CC1CCCCN1CCNC(=O)c1cc2c(=O)n(C)c3ccccc3c2n1C` (configuration not stated)?
CatL inh: 7; CatS block: 11; WNV NS2B-NS3 inh: -0.61; CatB inh: 2; CatB mix inh: -1

Results for COc1ccc(S(=O)(=O)n2nc(OC(=O)c3ccccc3)cc2N)cc1 ?
CatL inh: -1; CatS block: 14; WNV NS2B-NS3 inh: -6.4*; CatB inh: 39*; CatB mix inh: 29*

How did COc1ccc(OC)c(S(=O)(=O)NCc2ccccc2)c1 do in these assays?
CatL inh: 21; CatS block: 0; WNV NS2B-NS3 inh: 0.31; CatB inh: 0; CatB mix inh: -2

How did CNC(=O)c1cc2c(=O)n3cccc(C)c3nc2n(C(C)C)c1=N do in these assays?
CatL inh: inactive; CatS block: -27; WNV NS2B-NS3 inh: 7.8; CatB inh: -22; CatB mix inh: -10

What do the screens show for `Cc1ccc(S(=O)(=O)NCCC(=O)NCCN2CCCCCC2)cc1`?
CatL inh: 64*; CatS block: 23; WNV NS2B-NS3 inh: 1.1; CatB inh: -3; CatB mix inh: 5

Results for O=C(c1ccco1)N(CCCN1CCOCC1)c1nc(-c2ccc(Cl)cc2)cs1 ?
CatL inh: 18; CatS block: -5; WNV NS2B-NS3 inh: -3.1*; CatB inh: -2; CatB mix inh: -2

What do the screens show for `CCCN(CCC)CCNC(=O)c1cc2c(=O)n(C)c3ccccc3c2n1C`?
CatL inh: -3; CatS block: 77*; WNV NS2B-NS3 inh: -0.88; CatB inh: 3; CatB mix inh: -7

How did CCSc1nc2ccccc2n1CC(=O)N1CCCCC1 do in these assays?
CatL inh: 56*; CatS block: 55; WNV NS2B-NS3 inh: 0.91; CatB inh: 1; CatB mix inh: 49

How did CN1CCN(C(=O)CSc2nc(-c3cccs3)cc(-c3cccs3)c2C#N)CC1 do in these assays?
CatL inh: -30; CatS block: 8; WNV NS2B-NS3 inh: -1.8; CatB inh: -8; CatB mix inh: 7

How did CCSc1nnc(NC(=O)NCC(F)(F)F)s1 do in these assays?
CatL inh: -16; WNV NS2B-NS3 inh: -7.8*; CatB inh: 5

Results for CCOC(=O)N1CCN(S(=O)(=O)c2cc(OCC(N)=O)c(C)cc2Cl)CC1 ?
CatL inh: -5; CatS block: 0; WNV NS2B-NS3 inh: -1.2; CatB inh: 0; CatB mix inh: 2

What do the screens show for `COc1ccc(S(=O)(=O)n2nc(OC(=O)c3cccs3)cc2N)cc1`?
CatL inh: -4; CatS block: 0; WNV NS2B-NS3 inh: -5.6*; CatB inh: 76*; CatB mix inh: 68*

Results for O=C(OC(C(=O)NCc1cccs1)c1ccccn1)c1cccs1 (configuration not stated) ?
CatL inh: 19; CatS block: 5; WNV NS2B-NS3 inh: -0.71; CatB inh: 35*; CatB mix inh: 28*

What do the screens show for `CC(C(=O)N(C)C)N(C#N)c1nc(N(C)C)nc(N(C)C)n1` (configuration not stated)?
CatL inh: 7; WNV NS2B-NS3 inh: 0.41; CatB inh: -2

How did Cc1ccc2nc(C(F)OC(F)(F)F)[nH]c2c1 (configuration not stated) do in these assays?
CatS block: 12; WNV NS2B-NS3 inh: 0.11; CatB inh: -1; CatB mix inh: 4

What do the screens show for `O=C(NC1CCCCC1)Nn1c(-c2ccccc2)nc2ccccc2c1=O`?
CatL inh: -6; CatS block: 1; WNV NS2B-NS3 inh: -0.69; CatB inh: 0; CatB mix inh: 6

What do the screens show for `Cc1ccc(-c2nnc(SCC(=O)N3CC(C)CC(C)C3)o2)cc1C` (configuration not stated)?
CatL inh: 2; CatS block: -2; WNV NS2B-NS3 inh: 0.35; CatB inh: 1; CatB mix inh: 2

How did CCCCN(CC)CCNC(=O)C1c2cc(OC)c(OC)cc2C(=O)N2CCc3ccccc3C12 (configuration not stated) do in these assays?
CatL inh: 20; CatS block: 2; WNV NS2B-NS3 inh: -1.5; CatB inh: 5; CatB mix inh: -2

How did Cn1c(=O)oc2cc(S(=O)(=O)Nc3ccc4c(c3)OCO4)ccc21 do in these assays?
CatL inh: 4; CatS block: 0; WNV NS2B-NS3 inh: -0.13; CatB inh: -2; CatB mix inh: 6

How did O=C1c2ccccc2C(O)(Cc2ccccc2)N1CCCN1CCOCC1 (configuration not stated) do in these assays?
CatL inh: 13; CatS block: -1; WNV NS2B-NS3 inh: -0.94; CatB inh: 1; CatB mix inh: 6
